# Records with an inconclusive call do not appear. Calls of active or inactive are those of the source. Calls follow the shape of the full dose curve.
# Test: qHTS assay for small molecule agonists of the p53 signaling pathway (AID 651631); also: nearly all actives have a fitted effect of over 15% in size
# Conditions: HCT-116 p53RE-bla reporter, beta-lactamase FRET ratio, 16 h; series mostly up to 73.3 µM
# Source text: U.S. Tox21 Program National Center for Advancing Translational Sciences [NCATS] NIH Chemical Genomics Center [NCGC] U.S. Environmental Protection Agency [EPA] National Institutes of Environmental Health Sciences [NIEHS] National Toxicology Program [NTP] U.S. Food and Drug Administration [FDA] Tox21 Assay Overview: p53, a tumor suppressor protein, is activated following cellular insult, including DNA damage and other cellular stresses. The activation of p53 regulates cell fate by inducing DNA repair, cell cycle arrest, apoptosis, or cellular senescence. The activation of p53, therefore, is a good indicator of DNA damage and other cellular stresses. The CellSensor p53RE-bla HCT-116 cell line (Invitrogen) contains a stably integrated beta-lactamase reporter gene under control of the p53 response elements. The activation of the reporter gene under culture conditions can be detected by fluorescence intensity. This cell line was used to screen the Tox21 compound library in a 1536-well plate format and to identify agonists that activate the p53 signaling pathway.
# Tox21 Assay Protocol Summary: The p53RE-bla cells were dispensed at 4,000 cells/5 ul/well in 1536-well black wall/clear bottom plates using a Multidrop dispenser. After the assay plates were incubated at a 37 C/5% CO2 incubator for 5 hours, 23 nL of compounds dissolved in DMSO, positive controls or DMSO only was transferred to the assay plate by a pin tool. The plates were incubated at 37 C for 16 hours. After 1 uL of LiveBLAzerTM B/G FRET substrate was added using a Flying Reagent Dispenser, the plates were incubated at room temperature for 2 hours, and fluorescence intensity was measured by an Envision plate reader.
row,SMILES,outcome
1,Cc1cccc(C(=O)O)c1[N+](=O)[O-],inactive
2,Nc1ccc(S(=O)(=O)NC(=O)c2ccccc2)cc1,inactive
3,BrC/C=C/CBr,inactive
4,COc1ccc(NS(=O)(=O)c2ccc(N)cc2)nn1,inactive
5,CC(C)C(=O)c1ccccc1,inactive
6,O=C(O)C(=O)Nc1cccc(-c2nn[nH]n2)c1,inactive
7,O=C(O)/C=C/c1ccccc1,inactive
8,C1=CCC(c2ccccc2)CC1 (stereo not given),inactive
9,C=CCOc1cc(Cl)ccc1C(=O)NCCN(CC)CC,inactive
10,CC(=O)OC(C)c1ccccc1 (stereo not given),inactive
11,C=C(C)[C@@H]1CC[C@@H](C)C[C@@H]1O,inactive
12,O=C1OC(=O)c2ccccc21,inactive
13,O=C(Nc1cccc(C2=NCCN2)c1)Nc1cccc(C2=NCCN2)c1,inactive
14,CCCCCC1CCCC(=O)O1 (stereo not given),inactive
15,CCOC(=O)CC#N,inactive
16,Cc1ccccc1OCC1CO1 (stereo not given),inactive
17,O=C(c1ccc2c(c1)C(=O)OC2=O)c1ccc2c(c1)C(=O)OC2=O,inactive
18,C/C=C(\C)C(=O)OCC/C=C\CC,inactive
19,O=c1[nH]c(=O)c2[nH]c(=O)[nH]c2[nH]1,inactive
20,COCCOCCOCCOC,inactive

row,SMILES,outcome
1,C[N+](C)(C)CC(O)CCl (stereo not given),inactive
2,Cc1cc(C)cc([N+](=O)[O-])c1,inactive
3,NC(=O)C1(N2CCCCC2)CCN(CCCC(=O)c2ccc(F)cc2)CC1,inactive
4,Nc1cc(C(=O)O)ccc1Cl,inactive
5,OC[C@@H](O)[C@H](O)[C@@H](O)[C@@H](O)CO,inactive
6,CCC(=O)OCCC(C)CCC=C(C)C (stereo not given),inactive
7,Nc1cc(S(=O)(=O)O)ccc1S(=O)(=O)O,inactive
8,NS(=O)(=O)c1cc2c(cc1Cl)NC(CC1CCCC1)NS2(=O)=O (stereo not given),inactive
9,CCS(=O)(=O)CCn1c([N+](=O)[O-])cnc1C,inactive
10,O=C(CN1CCN(Cc2ccc3c(c2)OCO3)CC1)N1c2ccccc2Sc2ccccc21,inactive
11,CCCCCCCCCCC,inactive
12,COc1ccc(OC)c(NC(=O)CC(C)=O)c1,inactive
13,O=CN1CCOCC1,inactive
14,CC(=O)OCCCc1ccccc1,inactive
15,O=C(O)c1ccccc1C(=O)OCc1ccccc1,inactive
16,C=C(C)C(=O)OCCCCCCOC(=O)C(=C)C,inactive
17,CC(=O)N(CC(O)CO)c1c(I)c(C(=O)NCC(O)CO)c(I)c(C(=O)NCC(O)CO)c1I (stereo not given),inactive
18,Oc1ccccc1Cc1ccccc1O,inactive
19,O=C(O)c1ccccc1C(=O)Nc1ccc(S(=O)(=O)Nc2nccs2)cc1,inactive
20,CC(C)CCO,inactive

# Reference: PubChem BioAssay (Tox21)
